From ChEMBL document CHEMBL4513141, “CO-ADD screening of NIH (USA) - Clinical Collection” (2021)
Results with a measured potency or affinity are listed apart.

Legend:
[1] = test system: Klebsiella pneumoniae; details: Concentration 20 uM; ASSAY_TEST Inhibition of Bacterial Growth; detection method Absorption (OD600); MEDIA CAMHB; plate type 384well; NBS; CORNING #3640; time 18 hr
[2] = test system: Candida albicans; details: 20 µM
[3] = test system: Cryptococcus neoformans; details: Concentration 20 uM; ASSAY_TEST Inhibition of Fungal Growth; detection method Resazurin; Absorption (OD600-OD570); plate type 384well; NBS; CORNING #3640

Row | SMILES | Inhibition [1] | Inhibition [2] | Inhibition [3]
1 | Nc1nc(=O)c2nc(CNc3ccc(C(=O)N[C@@H](CCC(=O)O)C(=O)O)cc3)cnc2[nH]1 [FOLIC ACID] | 12.05% | 1.12% | -7.28%
2 | Cc1cnc(NC(=O)C2=C(O)c3ccccc3S(=O)(=O)N2C)s1 [MELOXICAM] | 2.2% | 9.71% | -3.68%
3 | COC(=O)C1=C(C)NC(C)=C(C(=O)OCC(C)C)C1c1ccccc1[N+](=O)[O-] (stereo not given) [NISOLDIPINE] | 25.81% | 6.12% | 42.23%
4 | O=c1cnn([C@@H]2O[C@H](CO)[C@@H](O)[C@H]2O)c(=O)[nH]1 [6-AZAURIDINE] | 4.69% | 7.12% | 7.24%
5 | CC(C)[C@H]1CC[C@H](C(=O)N[C@H](Cc2ccccc2)C(=O)O)CC1 [NATEGLINIDE] | 12.08% | 4.05% | -0.58%
6 | CCc1ccc(CCOc2ccc(CC3SC(=O)NC3=O)cc2)nc1.Cl (stereo not given) [PIOGLITAZONE HYDROCHLORIDE] | 2.41% | 2.58% | -2.27%
7 | CN1CCN(CCCN2c3ccccc3Sc3ccc(C(F)(F)F)cc32)CC1.Cl.Cl [TRIFLUOPERAZINE HYDROCHLORIDE] | 10.06% | 2.94% | -7.04%
8 | CCC(=O)O[C@]1(C(=O)SCF)[C@H](C)C[C@H]2[C@@H]3C[C@H](F)C4=CC(=O)C=C[C@]4(C)[C@@]3(F)[C@@H](O)C[C@@]21C [FLUTICASONE PROPIONATE] | 6.12% | 10.1% | -1.8%
9 | CCC1=C(C)CN(C(=O)NCCc2ccc(S(=O)(=O)NC(=O)N[C@H]3CC[C@H](C)CC3)cc2)C1=O [GLIMEPIRIDE] | 11.97% | 1.98% | -2.89%
10 | CCOC(=O)C1=C(C)NC(C)=C(C(=O)OC)C1c1cccc([N+](=O)[O-])c1 (stereo not given) [NITRENDIPINE] | 3.96% | 3.79% | -6.79%
11 | Cc1nc2ccccn2c(=O)c1CCN1CCC(C(=O)c2ccc(F)cc2)CC1 [PIRENPERONE] | 8.87% | 3.8% | -7.79%
12 | CC(=O)S[C@@H]1CC2=CC(=O)CC[C@]2(C)[C@H]2CC[C@@]3(C)[C@@H](CC[C@@]34CCC(=O)O4)[C@H]12 [SPIRONOLACTONE] | 18.33% | 1.56% | -2.8%
13 | Nc1nc2c(ncn2COC(CO)CO)c(=O)[nH]1 [GANCICLOVIR] | 11.05% | 0% | -0.42%
14 | COCCCC/C(=N\OCCN)c1ccc(C(F)(F)F)cc1.O=C(O)/C=C\C(=O)O [FLUVOXAMINE MALEATE] | 6.46% | 2.11% | -8.17%
15 | CC(C(O)c1ccc(O)cc1)N1CCC(Cc2ccccc2)CC1.O.O=C(O)C(O)C(O)C(=O)O (stereo not given) | 15.53% | 2.38% | -4.72%
16 | Nc1ccn([C@H]2CC[C@@H](CO)O2)c(=O)n1 [ZALCITABINE] | 8% | 0.46% | -0.26%
17 | CC(C)(C)NC(=O)[C@@H]1C[C@@H]2CCCC[C@@H]2CN1C[C@@H](O)[C@H](Cc1ccccc1)NC(=O)[C@H](CC(N)=O)NC(=O)c1ccc2ccccc2n1.CS(=O)(=O)O [SAQUINAVIR MESYLATE] | 4.6% | 4.21% | -6.99%
18 | CC(=O)Nc1nnc(S(N)(=O)=O)s1 [ACETAZOLAMIDE] | 10.3% | 4.56% | -2.97%
19 | CCN(CC)CC(=O)Nc1c(C)cccc1C [LIDOCAINE] | 14.92% | 1.15% | -4.85%
20 | CCN(CC)CCOC(=O)C1(C2CCCCC2)CCCCC1.Cl [DICYCLOMINE HYDROCHLORIDE] | 5.74% | 3.82% | -0.13%
21 | CC[C@H](C)C(=O)O[C@H]1CCC=C2C=C[C@H](C)[C@H](CC[C@@H]3C[C@@H](O)CC(=O)O3)[C@H]21 [MEVASTATIN] | 5.3% | 24.7% | -2.39%
22 | CCc1c(C)[nH]c2c1C(=O)C(CN1CCOCC1)CC2.Cl (stereo not given) [MOLINDONE HYDROCHLORIDE] | -0.12% | 3.99% | 6.64%
23 | COCCOC(=O)C1=C(C)NC(C)=C(C(=O)OC(C)C)C1c1cccc([N+](=O)[O-])c1 (stereo not given) [NIMODIPINE] | 1.9% | 5.34% | -7.18%
24 | O=C(O[C@H]1[C@H](Oc2ccccc2COC(=O)C2(O)C=CCCC2=O)O[C@H](CO)[C@@H](O)[C@@H]1O)c1ccccc1 (stereo not given in full) [TREMULACIN] | 9.15% | 3.13% | -9.11%
25 | Cc1sc(N)c(C(=O)c2cccc(C(F)(F)F)c2)c1C | 7% | 1.23% | -0.97%
26 | O=C([O-])Cc1ccccc1Nc1c(Cl)cccc1Cl.[Na+] [DICLOFENAC SODIUM] | – | 5.99% | 1.05%
27 | CNCC(O)c1ccc(O)c(O)c1 (stereo not given) [RACEPINEPHRINE] | 12.35% | 4.12% | -0.68%

Row | SMILES | Inhibition [1] | Inhibition [2] | Inhibition [3]
28 | Cl.Nc1nc2ccc(OC(F)(F)F)cc2s1 | 11.2% | 2.98% | -9.1%
29 | Nc1nc2c(ncn2COCCO)c(=O)[nH]1 [ACYCLOVIR] | 6.29% | 4.6% | -1.27%
30 | CC1(C)S[C@@H]2[C@H](NC(=O)[C@H](N)c3ccc(O)cc3)C(=O)N2[C@H]1C(=O)O [AMOXICILLIN] | 10.29% | 9.25% | -2.09%
31 | CCCCNc1cc(C(=O)O)cc(S(N)(=O)=O)c1Oc1ccccc1 [BUMETANIDE] | 11.75% | 3.22% | 1%
32 | COc1ccc(CN2CCN(C(c3ccc(F)cc3)c3ccc(F)cc3)CC2)c(OC)c1OC.Cl.Cl | -0.73% | 2.16% | -36.76%
33 | CCOc1cc(CC(=O)N[C@@H](CC(C)C)c2ccccc2N2CCCCC2)ccc1C(=O)O [REPAGLINIDE] | 3.14% | 4.01% | -6.91%
34 | CN(C)CCN(Cc1ccccc1)c1ccccn1.Cl [TRIPELENNAMINE HYDROCHLORIDE] | 2.28% | 5.56% | 2.92%
35 | Cc1ccccc1C(OCCN(C)C)c1ccccc1.Cl (stereo not given) [ORPHENADRINE HYDROCHLORIDE] | 11.73% | 1.54% | -6.53%
36 | O=c1[nH]c(=O)n(C2CCCO2)cc1F (stereo not given) [TEGAFUR] | 13.49% | 3.66% | -3.75%
37 | COc1ccc(-c2cc(=O)c3c(OC)c(OC)c(OC)c(OC)c3o2)cc1OC [NOBILETIN] | 4.76% | 7.12% | -2.3%
38 | C[C@H]1O[C@@H](O[C@H]2[C@@H](O)C[C@H](O[C@H]3[C@@H](O)C[C@H](O[C@H]4CC[C@@]5(C)[C@H](CC[C@@H]6[C@@H]5C[C@@H](O)[C@]5(C)C(C7=CC(=O)OC7)CC[C@]65O)C4)O[C@@H]3C)O[C@@H]2C)C[C@H](O)[C@@H]1O (stereo not given in full) | 10.13% | 4.95% | -6%
39 | CCOC(=O)O[C@]1(C(=O)OCCl)CC[C@H]2[C@@H]3CCC4=CC(=O)C=C[C@]4(C)[C@H]3[C@@H](O)C[C@@]21C [LOTEPREDNOL ETABONATE] | 0.28% | 4.45% | 0.62%
40 | CC12CC3CC(C)(C1)CC(N)(C3)C2.Cl [MEMANTINE HYDROCHLORIDE] | 12.73% | 4.09% | -0.08%
41 | C[C@@H]1C[C@H]2[C@@H]3C[C@H](F)C4=CC(=O)C(Cl)=C[C@]4(C)[C@@]3(F)[C@@H](O)C[C@]2(C)[C@@]1(O)C(=O)CO [HALOMETASONE] | 3.82% | -0.05% | -4.6%
42 | CC(=O)CCCCn1c(=O)c2c(ncn2C)n(C)c1=O [PENTOXIFYLLINE] | 12.41% | 2.65% | -7.44%
43 | O=C1C(CC[S+]([O-])c2ccccc2)C(=O)N(c2ccccc2)N1c1ccccc1 (stereo not given) [SULFINPYRAZONE] | 13.98% | 4.96% | -8.91%
44 | CC1CCN(CCCC(=O)c2ccc(F)cc2)CC1.Cl | 24.05% | 2.99% | -4.29%
45 | CS(=O)(=O)c1ccc(C2=C(c3ccccc3)C(=O)OC2)cc1 [ROFECOXIB] | 8.3% | 2.84% | -2.65%
46 | O=C1CCc2ccc(OCCCCN3CCN(c4cccc(Cl)c4Cl)CC3)cc2N1 [ARIPIPRAZOLE] | 2.6% | -0.97% | 6.93%
47 | NCC(=O)CCC(=O)O [AMINOLEVULINIC ACID] | 13.51% | 0.21% | -6.69%
48 | NS(=O)(=O)c1cc2c(cc1Cl)N=CNS2(=O)=O [CHLOROTHIAZIDE] | 4.1% | 4.39% | -0.92%
49 | CCN(CC)CCNC(=O)c1cc(Cl)c(N)cc1OC.Cl | 10.19% | 3.69% | -1.39%
50 | Nc1ccc(O)c(C(=O)O)c1 [MESALAMINE] | – | 1.32% | 3.98%
51 | Nc1ccn([C@@H]2O[C@H](CO)[C@@H](O)[C@@H]2O)c(=O)n1 [CYTARABINE] | 5.64% | 2.79% | -8.77%
52 | CCOc1cc(N)c(Cl)cc1C(=O)NCC1CN(Cc2ccc(F)cc2)CCO1.O=C(O)CC(O)(CC(=O)O)C(=O)O (stereo not given) [MOSAPRIDE CITRATE] | 16.24% | 1.57% | -5.5%
53 | Nc1nc(N)c2nc(-c3ccccc3)c(N)nc2n1 | -1.05% | 4.35% | 1.8%
54 | CCN(CC)CCNC(=O)c1ccc(N)cc1.Cl [PROCAINAMIDE HYDROCHLORIDE] | -3.79% | 0.33% | 3.84%
